We go through 22 molecules from paper PMC12136788.

Numbering of substitutions follows the chain as printed. In all, about 5,800 sequences were measured (“enrichment r”: median about 0.68, highest 2% from about 11 on). The entries come from a sample that favours the highest values as a whole.

First the molecules themselves.
T1: UNK ZnF1-6 (called full-length) (human, UniProt Q9C0B0 30-357)
T1 sequence: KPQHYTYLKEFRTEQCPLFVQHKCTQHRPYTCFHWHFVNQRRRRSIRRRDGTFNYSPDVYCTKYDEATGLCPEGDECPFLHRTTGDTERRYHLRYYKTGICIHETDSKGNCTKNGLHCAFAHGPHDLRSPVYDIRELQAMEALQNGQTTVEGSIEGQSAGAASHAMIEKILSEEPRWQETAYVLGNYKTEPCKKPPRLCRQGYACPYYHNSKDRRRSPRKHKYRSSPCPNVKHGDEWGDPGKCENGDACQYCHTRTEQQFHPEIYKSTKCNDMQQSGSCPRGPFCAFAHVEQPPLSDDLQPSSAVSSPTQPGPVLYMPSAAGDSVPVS

B1: chr12:48145849:48145950:+|3pUTR|ENSG00000152556|msi1|FALSE|unique (ssRNA)
RNA: GGGAGUUCUACAGUCCGACGAUCCAUGACCAGUUCUGGCCAGGAGCUGGAGGAGCAGGCAGUGGGUGGGAGCUCCUUUUAGGUAGAAUUUAACAUGACUUCUGCCCCAGCUUUAUCUGUCACACAAGGCUGGGCACCUCUAGUCAACAGAGGAUUGAGCAUCA
B2: chr1:165890246:165890361:+|CDS|ENSG00000143179|unk|FALSE|unique (ssRNA)
RNA: GGGAGUUCUACAGUCCGACGAUCCUCCUGGGGCAGAAUGAGGUGGACUAUCGCCAGAAGCAGGUGGUCAUCCUGAGCCAGGAUAGCUUCUACCGUGUCCUUACCUCGGAGCAGAAGGCCAAAGCCCUGAAGGGCCAGUUCAACCAACAGAGGAUUGAGCAUCA
B3: chr2:96875881:96876275:-|three_prime_utr|ENSG00000168754|control|control|control (ssRNA)
RNA: GGGAGUUCUACAGUCCGACGAUCUCGCCCACCCCUCAGCCCUCCUCCCAGCCAUCUCCUCUUCCCUAAGGCCUCUGUCUCCAUAGCUCUGGUUUCCCUGGGCCUCAGUCCUCCCCACCCUCCUUCCUCUGUCUCCCUGUCACUCAACAGAGGAUUGAGCAUCA
B4: chr5:95604386:95604487:+|3pUTR|ENSG00000164291|msi1|total|mutant (ssRNA)
RNA: GGGAGUUCUACAGUCCGACGAUCCCUGCCAUCCAGUUCCCCCUCCAAGAAGCAAGUACCGAAACCACCUGCUUACGCAUUUUCCGAGAUUGGCCACAAAUUUAUAAACAAAUGUAUAUAUUCCUUUCCCCCUACACAAACGGUCAACAGAGGAUUGAGCAUCA
B5: ENSG00000198589:be:win_9101|3pUTR|ENSG00000198589|bound_else_gene|NA|bound_elsewhere_windowed (ssRNA)
RNA: GGGAGUUCUACAGUCCGACGAUCUUCAAGCAUGUUUUAGACCUAGAAAAGUAUGGUUUGGGGGAGGCUAUUUUAUUGUGUGGUUAGCACAAGGAAUCUAAUUUAUAGCAAGUGUGAAAUAGUUACCAUUUUUUCCUGAUCUGUCAACAGAGGAUUGAGCAUCA
B6: chr1:229632307:229632408:+|CDS|ENSG00000135763|unk|FALSE|bound_elsewhere (ssRNA)
RNA: GGGAGUUCUACAGUCCGACGAUCAUUUUAUAAGAAAAAGCUUGAACUGAAGGAAGAUAUUGUUGAAAGGCUUUGGAUCUAUAUAGAUAACAUUUUACAUAGCAGAAAAUUGCAGAAUCUCCUCAAGAAUGGAAAGACCAUUAACAACAGAGGAUUGAGCAUCA
B7: chr2:1632960:1633155:-|3pUTR|ENSG00000130508|msi1|FALSE|unique (ssRNA)
RNA: GGGAGUUCUACAGUCCGACGAUCGUCCAUUUUUUAGGUAUUAGAUAUGGCAGAAAAACCAUUUCCACUAUGCAAAGUUCUUUUAGACGUCAGUGAAAAUCAACUCUCAUACCUCAUGGUCUCUCUUUAAUUGACCAAAACCUUCAACAGAGGAUUGAGCAUCA
B8: ENSG00000168936:stop:overlap|stop_codon|ENSG00000168936|stop_codon|NA|stop_codon (ssRNA)
RNA: GGGAGUUCUACAGUCCGACGAUCGUGUGGCCAGCACCAACCCUGCUGUGCAGGCCUUUGACAUCUGGAGCUGGAGGCCUGCAUAGGCUGCAUGCAGACACGUGCCAGCGUGAAGCUGGUGAAGACCUGCCAGGAGGCAGCCACCAACAGAGGAUUGAGCAUCA
B9: chr20:3963869:3963970:-|CDS|ENSG00000101236|unk|FALSE|bound_elsewhere (ssRNA)
RNA: GGGAGUUCUACAGUCCGACGAUCAAUCUGCCUCUCAACAUAUAUAUUGUGGUUUUUGGUACUGCUAUAUUUGUCUUCAUCCUUAGUUUACUCUUCUGUUGCUACUUGAUUAGGUAACCAAUUUUCAUUCUAUGUUACUUCAAACAACAGAGGAUUGAGCAUCA
B10: chr12:64147824:64147925:+|3pUTR|ENSG00000196935|unk|total|mutant (ssRNA)
RNA: GGGAGUUCUACAGUCCGACGAUCCAUCUCUGUGGUGUCUUUGUUCCUUUCCUUUCAUUCAUCACUACUUUCUCCUUGACAGCCCGCUUGCAUUAAAUAAUGUGAAACUUUUACCUUUAAAAUAUUUUUUUAUCUCACUUUCAUCAACAGAGGAUUGAGCAUCA
B11: chr17:77216858:77216994:+|3pUTR|ENSG00000129657|unk|FALSE|bound_elsewhere (ssRNA)
RNA: GGGAGUUCUACAGUCCGACGAUCUGUUUCUACCUUUAGUACCUUGCCACUCUUUUAAAACGCUGCUGUCAUUUCCCAUUUCUUAGUACUAAUGAUUCUUUGAUUCUCCCUCUAUUAUGUCUUAAUUCACUUUCCUUCCUAAAUCAACAGAGGAUUGAGCAUCA
B12: chr3:62294290:62294391:+|3pUTR|ENSG00000144724|msi1|FALSE|unique (ssRNA)
RNA: GGGAGUUCUACAGUCCGACGAUCAACUAGUCCUCUAAAAAUUCCCUAUUACUCCUAUAGCAAUCUAAUAAAAACUACCUACAUAGUUACUGUUUUCUUUCCUUCUUUGCCAAAUGUUUUAUAAUAAAUCUCUUAAUUACAUACCAACAGAGGAUUGAGCAUCA
B13: chr3:62294290:62294391:+|3pUTR|ENSG00000144724|msi1|total|mutant (ssRNA)
RNA: B12 RNA with U27C, A28C, U57C, A58C, U83C, A84C
B14: ENSG00000070961:be:win_4401|3pUTR|ENSG00000070961|bound_else_gene|NA|bound_elsewhere_windowed (ssRNA)
RNA: GGGAGUUCUACAGUCCGACGAUCGUUAUGACAUCUGUCCUAAUUAGUUUCUUAAAUACAUUUACUACUUAAUGGUUUUGAAGCAACUGUUUAAUUUUUAAAAUUUUUGAAAACUUGCUAAUAACCUUUUGUUCAGAAUUUAGUCAACAGAGGAUUGAGCAUCA
B15: chr17:75827259:75827360:-|3pUTR|ENSG00000092929|unk|total|mutant (ssRNA)
RNA: GGGAGUUCUACAGUCCGACGAUCGGACAGUUUGGCUGCUGUGUCUGCUGCGCACGCCCCCUCCCCGGACAGCACCUGCCACCCCGAAACUUUCUCCGCAAAAAAAUUAAUAAAAACAAAUCCAUUGUCCUCUUAAAAUAUGCCCAACAGAGGAUUGAGCAUCA
B16: chr8:48920054:48920155:-|CDS|ENSG00000019549|unk|total|mutant (ssRNA)
RNA: GGGAGUUCUACAGUCCGACGAUCACCUAUUCAACUUUUUCUGGGCUGGCCAAACAUAAGCAGCUGCACUGCGAUGCCCAGUCCCGAAAAUCUUUCAGCUGUAAAUACUGUGACAAGGAAUAUGUGAGCCUGGGCGCCCUGAAGCAACAGAGGAUUGAGCAUCA
B17: chr1:151249111:151249212:+|3pUTR|ENSG00000143398|unk|FALSE|unique (ssRNA)
RNA: GGGAGUUCUACAGUCCGACGAUCGCAGAUUGUUGAAUUCCUGUUCUAUCCCUUCUCUAUCCCACCCUGCCUUGAUAAUAUGUUAGCCCAUACCCCAAAUAACUGUCUAUAUUAGACACCCCCAGCCAGUUUCUGGCUGCCUGUCAACAGAGGAUUGAGCAUCA
B18: ENSG00000107863:be:win_5701|CDS|ENSG00000107863|bound_else_gene|NA|bound_elsewhere_windowed (ssRNA)
RNA: GGGAGUUCUACAGUCCGACGAUCAGCACCUUGGCUUCAACAAACAGGCCCCUUCUUUCCAUACCACCACAGUCACCUGACCAAAUAAACGGAGAAAGCUUCCAGAACGUGAGCAAAAAUGCUAGUUCUGCAGCGAAUGCCCAACAACAGAGGAUUGAGCAUCA
B19: ENSG00000113300:stop:overlap|stop_codon|ENSG00000113300|stop_codon|NA|stop_codon (ssRNA)
RNA: GGGAGUUCUACAGUCCGACGAUCUGGAGCUCUUACUGCCUUUCCUGCCCCAAGUCAACGGCAUCCACCUUCCUGGCAGGAGGUAGUCAAGCACCUUCAGAGGACAGCCUUGAUUCACUUGUAAACUUGUGAAAAUCUGAACAUCAACAGAGGAUUGAGCAUCA
B20: chr17:75827259:75827360:-|3pUTR|ENSG00000092929|unk|FALSE|unique (ssRNA)
RNA: B15 RNA with C83U, C84A, C95U, C96A
B21: chr2:1632960:1633155:-|3pUTR|ENSG00000130508|msi1|total|mutant (ssRNA)
RNA: B7 RNA with U34C, A35C, U41C, A42C, U83C, A84C
B22: chr11:119024350:119024909:-|three_prime_utr|ENSG00000137700|control|control|control (ssRNA)
RNA: GGGAGUUCUACAGUCCGACGAUCUCCCACGGUGGCCUUCCCCCUGCACGCUCUGCGGGGAGAAAAGGAGGGGCCUGCCUGGCUAGCCCUGAACCUUUCACUUUCCAUUUCUGCGCCUUUUCUGUCACCCGGGUGGCGCUGGAACAACAGAGGAUUGAGCAUCA

This test addresses T1, UNK ZnF1-6 (called full-length). Put plainly: nsRBNS (natural sequence RNA bind-n-seq); RBNS binding buffer (assumed for nsRBNS): 25 mM Tris pH 7.5, 150 mM KCl, 3 mM MgCl2, 0.01% Triton X-100, 500 ug/ml BSA, 20 U/ml SUPERase-In, 4 C; UNK is unkempt and MSI1 is Musashi-1; names of the RNAs are library labels; protein concentration not given here; high values mean tight binding.
Consider B1, for which the binding signal stood at 6.28 enrichment R.

Molecule B2 had a binding signal of 0.748 enrichment R.

Regarding B3, the binding signal came out at 1.84 enrichment R.

In turn, B4 had a binding signal of 1.51 enrichment R.

As for B5, the binding signal came to 2.96 enrichment R.

Turning to B6, the binding signal is 2.37 enrichment R.

On to B7, for which the binding signal was 0.915 enrichment R.

For the molecule B8, the binding signal stood at 1.06 enrichment R.

As for B9, the binding signal amounted to 2.08 enrichment R.

On to B10, for which the binding signal was 2.22 enrichment R.

On to B11, for which the binding signal came out at 14 enrichment R.

In the case of B12, the binding signal was 68.7 enrichment R.

For the molecule B13, the binding signal turned out to be 3.11 enrichment R.

B14 returned a binding signal of 5.85 enrichment R.

Molecule B15 displayed a binding signal of 0.989 enrichment R.

As to B16, the binding signal came to 0.712 enrichment R.

B17 returned a binding signal of 2.26 enrichment R.

B18: the binding signal turned out to be 0.589 enrichment R.

B19 came in with a binding signal of 21.5 enrichment R.

Consider B20, for which the binding signal was 25.7 enrichment R.

As for B21, the binding signal was determined as 0.41 enrichment R.

Molecule B22 registered a binding signal of 0.719 enrichment R.
